From the supplement of paper PMC5662767
Counter-ions that a name gives are not always drawn.

Test system: Drosophila S2 cl14 SmoIP sensor cells
Assay: normalized SmoIP GFP fluorescence (untreated unstimulated = 0%, untreated Hh-stimulated = 100%); higher = more Smo activation sensor fluorescence
Conditions: compound concentration: 2 uM, 24 h
[1] = stimulation: Hh conditioned medium (+Hh)
[2] = stimulation: mock conditioned medium (-Hh)
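Further: flow cytometry read-out as median GFP intensity of gated cells, compounds added 30 min before Hh-conditioned or mock medium, mock-treated cells serving as unstimulated baseline.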

Q: What does the source list for Cc1cc(Cn2cnc3c2CC(C(=O)O)N(C(=O)C(c2ccccc2)c2ccccc2)C3)ccc1N(C)C (stereo not drawn)?
A: normalized SmoIP GFP fluorescence [1]: 109%; normalized SmoIP GFP fluorescence [2]: -4.13%

Q: How did the “normalized SmoIP GFP fluorescence” value [1] turn out when O=C(Nc1ccccc1-c1cn2c(CN3CCNCC3)csc2n1)c1cnc2ccccc2n1 was run?
A: 107%

Q: And the “normalized SmoIP GFP fluorescence” value [2]?
A: 1.57%

Q: How did the “normalized SmoIP GFP fluorescence” value [1] turn out when Fc1cc(-c2cccc3ncc(-c4cnn(C5CCNCC5)c4)nc23)cc(F)c1CN1CCOCC1 was run?
A: 145%

Q: And the “normalized SmoIP GFP fluorescence” value [2]?
A: -4.08%

Q: With CC/C(=C(\c1ccccc1)c1ccc(OCCN(C)C)cc1)c1ccccc1 [Tamoxifen-Citrate(Nolvadex)] as the compound, how does the “normalized SmoIP GFP fluorescence” value [1] read?
A: 112%

Q: What about the “normalized SmoIP GFP fluorescence” value [2] of the same compound?
A: -6.61%

Q: With O=C(C[S+]([O-])Cc1ccco1)NC/C=C\COc1cc(CN2CCCCC2)ccn1 (stereo not drawn) [lafutidine] as the compound, how does the “normalized SmoIP GFP fluorescence” value [1] read?
A: 113%

Q: What about the “normalized SmoIP GFP fluorescence” value [2] of the same compound?
A: -9.85%

Q: Which results are given for CC(C)(C)c1cnc(CSc2cnc(NC(=O)C3CCNCC3)s2)o1?
A: normalized SmoIP GFP fluorescence [1]: 131%; normalized SmoIP GFP fluorescence [2]: 66%

Q: What does the source list for O=C1C[C@@H](c2ccc(O)cc2)Oc2cc(O)cc(O)c21 [Naringenin]?
A: normalized SmoIP GFP fluorescence [1]: 106%; normalized SmoIP GFP fluorescence [2]: -6.61%

Q: Cc1cncc(CN2CCC(=C3c4ccc(Cl)cc4CCc4cccnc43)CC2)c1 [rupatadine-fumarate] was tested. Which “normalized SmoIP GFP fluorescence” value [1] did it give?
A: 112%

Q: And the “normalized SmoIP GFP fluorescence” value [2]?
A: 3.77%

Q: Which “normalized SmoIP GFP fluorescence” value [1] does the source give for Cc1nnc(C(=O)NC(C)(C)c2nc(C(=O)NCc3ccc(F)cc3)c(O)c(=O)n2C)o1 [Raltegravir-(MK-0518)] here?
A: 111%

Q: What about the “normalized SmoIP GFP fluorescence” value [2] of the same compound?
A: -11.7%

Q: With Cc1cc(C2CCCCC2)n(O)c(=O)c1 [ciclopirox-ethanolamine] as the compound, how does the “normalized SmoIP GFP fluorescence” value [1] read?
A: 101%

Q: What about the “normalized SmoIP GFP fluorescence” value [2] of the same compound?
A: -0.264%

Q: Which “normalized SmoIP GFP fluorescence” value [1] does the source give for O=C(NCc1ccc(Oc2ccccc2)cc1)c1nc(-c2cc(Br)c(O)c(Br)c2)no1 [iowh032] here?
A: 117%

Q: And the “normalized SmoIP GFP fluorescence” value [2]?
A: 20%

Q: Which results are given for COc1ccc(CNCc2cccc3ccccc23)cc1?
A: normalized SmoIP GFP fluorescence [1]: 111%; normalized SmoIP GFP fluorescence [2]: -2.82%

Q: For COc1ccc(-c2ccc3ncc4c(c3c2)n(-c2ccc(N3CCNCC3)c(C(F)(F)F)c2)c(=O)n4C)cn1, which “normalized SmoIP GFP fluorescence” value [1] is on record?
A: 66.3%

Q: And the “normalized SmoIP GFP fluorescence” value [2]?
A: -7.6%

Q: What does the source list for NC(=O)c1ccc(-c2nc(-c3ccccn3)c(-c3ccc4c(c3)OCO4)[nH]2)cc1?
A: normalized SmoIP GFP fluorescence [1]: 130%; normalized SmoIP GFP fluorescence [2]: -2.96%

Q: Cn1ncnc1[C@H]1c2n[nH]c(=O)c3cc(F)cc(c23)N[C@@H]1c1ccc(F)cc1 was tested. Which “normalized SmoIP GFP fluorescence” value [1] did it give?
A: 107%

Q: What about the “normalized SmoIP GFP fluorescence” value [2] of the same compound?
A: -2.82%

Q: COc1cc(Br)c(Nc2nc(-c3c(C)nc4ncccn34)cs2)c(Br)c1 was tested. Which “normalized SmoIP GFP fluorescence” value [1] did it give?
A: 110%

Q: What about the “normalized SmoIP GFP fluorescence” value [2] of the same compound?
A: 5.12%

Q: With CN(C)CC(c1ccc(O)cc1)C1(O)CCCCC1 (stereo not drawn) [desvenlafaxine-succinate] as the compound, how does the “normalized SmoIP GFP fluorescence” value [1] read?
A: 103%

Q: What about the “normalized SmoIP GFP fluorescence” value [2] of the same compound?
A: -5.38%

Q: What does the source list for O=S(=O)(c1cccc2cnccc12)N1CCCNCC1 [Fasudil-HCl(HA-1077)]?
A: normalized SmoIP GFP fluorescence [1]: 97%; normalized SmoIP GFP fluorescence [2]: -3.93%

Q: What does the source list for CN(C)c1ccc(-c2nc3ncc(Cl)c(N4CCN(CC(=O)Nc5nccs5)CC4)c3[nH]2)cc1?
A: normalized SmoIP GFP fluorescence [1]: 125%; normalized SmoIP GFP fluorescence [2]: 6.74%

Q: Which “normalized SmoIP GFP fluorescence” value [1] does the source give for CN(C)CC(c1ccc(O)cc1)C1(O)CCCCC1 (stereo not drawn) [desvenlafaxine] here?
A: 105%

Q: And the “normalized SmoIP GFP fluorescence” value [2]?
A: -0.889%

Q: How did the “normalized SmoIP GFP fluorescence” value [1] turn out when Cc1ccc(C(=O)c2cc(O)c(O)c([N+](=O)[O-])c2)cc1 [tolcapone] was run?
A: 108%

Q: And the “normalized SmoIP GFP fluorescence” value [2]?
A: -2.48%

Q: For Cc1onc(-c2ccccc2)c1-c1ccc(S(N)(=O)=O)cc1 [valdecoxib], which “normalized SmoIP GFP fluorescence” value [1] is on record?
A: 104%

Q: What about the “normalized SmoIP GFP fluorescence” value [2] of the same compound?
A: -5.49%

Q: O=c1n(CCCN2CCN(c3cccc(Cl)c3)CC2)nc2ccccn12 [trazodone-hydrochloride-desyrel] was tested. Which “normalized SmoIP GFP fluorescence” value [1] did it give?
A: 172%

Q: And the “normalized SmoIP GFP fluorescence” value [2]?
A: -8.23%

Q: Which results are given for Cc1[nH]nc2ccc(-c3cncc(OC[C@@H](N)Cc4ccccc4)c3)cc12?
A: normalized SmoIP GFP fluorescence [1]: 134%; normalized SmoIP GFP fluorescence [2]: 8.54%

Q: What does the source list for CC1=C(C(=O)OC2CCCCC2)C(c2ccc([N+](=O)[O-])cc2)C2=C(CC(C)(C)CC2=O)N1 (stereo not drawn)?
A: normalized SmoIP GFP fluorescence [1]: 117%; normalized SmoIP GFP fluorescence [2]: 4.26%

Q: With Cc1cnc(Nc2ccc(OCCN3CCCC3)cc2)nc1Nc1cccc(S(=O)(=O)NC(C)(C)C)c1 as the compound, how does the “normalized SmoIP GFP fluorescence” value [1] read?
A: 173%

Q: What about the “normalized SmoIP GFP fluorescence” value [2] of the same compound?
A: 8.54%

Q: How did the “normalized SmoIP GFP fluorescence” value [1] turn out when Cc1ccc(-c2cc(C(F)(F)F)nn2-c2ccc(S(N)(=O)=O)cc2)cc1 [Celecoxib] was run?
A: 111%

Q: And the “normalized SmoIP GFP fluorescence” value [2]?
A: 2.11%

Q: Cc1cc(C(C)(C)C)c(O)c(C)c1CC1=NCCN1 [Oxymetazoline-hydrochloride] was tested. Which “normalized SmoIP GFP fluorescence” value [1] did it give?
A: 95.8%

Q: What about the “normalized SmoIP GFP fluorescence” value [2] of the same compound?
A: -3.5%

Q: With O=C(NCCS(=O)(=O)c1ccc(C(F)(F)F)cn1)c1ccc(Cl)cc1 as the compound, how does the “normalized SmoIP GFP fluorescence” value [1] read?
A: 120%

Q: And the “normalized SmoIP GFP fluorescence” value [2]?
A: -14.9%

Q: How did the “normalized SmoIP GFP fluorescence” value [1] turn out when Cc1cc(-c2ccc(CC(=O)Nc3ccc(-c4cccnc4)cc3)cc2)ccn1 was run?
A: 247%

Q: What about the “normalized SmoIP GFP fluorescence” value [2] of the same compound?
A: 10.6%

Q: How did the “normalized SmoIP GFP fluorescence” value [1] turn out when Cc1ccc(Nc2nccc(N(C)c3ccc4c(C)n(C)nc4c3)n2)cc1S(N)(=O)=O [Pazopanib-Hydrochloride] was run?
A: 117%

Q: And the “normalized SmoIP GFP fluorescence” value [2]?
A: -4.53%

Q: Which results are given for COc1cc2c(cc1OC)CC(=O)N(CCCN(C)C[C@@H]1Cc3cc(OC)c(OC)cc31)CC2 [ivabradine-hcl-procoralan]?
A: normalized SmoIP GFP fluorescence [1]: 111%; normalized SmoIP GFP fluorescence [2]: -11.2%

Q: Which results are given for O=C(NC1CCOCC1)c1ccc(-c2cc(-c3c[nH]nc3-c3ccccn3)ccn2)cc1?
A: normalized SmoIP GFP fluorescence [1]: 168%; normalized SmoIP GFP fluorescence [2]: -1.38%

Q: For O=C(Nc1ccccc1Br)N[C@@H]1CCN(c2ccc(C(F)(F)F)cn2)C1, which “normalized SmoIP GFP fluorescence” value [1] is on record?
A: 137%

Q: And the “normalized SmoIP GFP fluorescence” value [2]?
A: -2.82%
